IDE exosite inh = exo-site inhibitors of human IDE, primary screen, biochemical, fluorescence anisotropy, probe displacement; purified IDE, FL-6b probe fluorescence polarization; active compounds read low; z-score at 20 µM; 17,000 compounds, 6.3% hits; AID 1259349, 2017;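 active = z-score of -3 or lower, meaning strong loss of probe binding signal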;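 also: His-tagged human IDE residues 42-1019 made in E. coli with 30 nM FL-6b probe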
Numbers without * were called inactive; ! = not active in a repeat. Shown is part of a subset that was picked to be rich in hits.

SMILES	IDE exosite inh
CCC(=O)N1CCCCN2[C@H](CO)[C@@H](c3ccc(C#Cc4cccnc4)cc3)[C@H]2C1	-2.39
COc1ccccc1-c1ccc([C@H]2[C@@H](C#N)N(C(=O)C3CCC3)[C@@H]2CO)cc1	-4.77*
CN(C)C(=O)c1ccc(-c2ccc([C@H]3[C@@H](CO)N4CCCCN(C(=O)C5CC5)C[C@H]34)cc2)cc1	3.75
Cc1ccc(S(=O)(=O)N(C)C[C@@H]2OCCCC[C@H](C)Oc3ccc(NC(=O)c4ccncc4)cc3C(=O)N([C@@H](C)CO)C[C@H]2C)cc1	1.72
O=S(=O)(c1ccccc1)N1CCCCN2[C@H](CO)[C@H](c3ccc(C#Cc4ccccc4)cc3)[C@H]2C1	1.92
COCC(=O)N1CCCCN2[C@H](C1)[C@@H](c1ccc(C#Cc3cccnc3)cc1)[C@@H]2CO	-0.141
O=C(Nc1cc(F)ccc1F)N1CC(=O)N2[C@H](CO)[C@H](c3ccc(-c4cccnc4)cc3)[C@H]2C1	-4.47*
C/C=C/c1ccc([C@H]2[C@@H](CNC(C)C)N(Cc3cccnc3)[C@H]2CO)cc1	5.57
OC[C@H]1Nc2ccc(-c3cccc(F)c3)cc2[C@@H]2[C@H]1CCN2Cc1ccc(F)cc1	1.25
N#C[C@@H]1[C@H](c2ccc(C#CC3(O)CCCC3)cc2)[C@@H](CO)N1C(=O)C1CC1	2.24
C/C=C/c1ccc(C2[C@@H]3CN(C(=O)Cc4ccccc4)C[C@H]2N3)cc1 (some centres not stated)	2.21
O=C(NC1CCCC1)N1CC(=O)N2[C@H](CO)[C@@H](c3ccc(/C=C/c4ccccc4)cc3)[C@H]2C1	-9.5*
O=C(CN1CCOCC1)N1CCCCN2[C@H](CO)[C@H](c3ccc(C#Cc4ccccc4F)cc3)[C@H]2C1	-5.53*
CC(=O)N1CCCCN2[C@@H](CO)[C@H](c3ccc(-c4ccc(C)cc4)cc3)[C@@H]2C1	-0.565
N#C[C@H]1[C@@H](c2ccccc2C2=CCCCC2)[C@H](CO)N1C(=O)c1cccc(F)c1	1.24
COCC(=O)Nc1ccc2c(c1)C(=O)N(C)[C@H]1CC[C@@H](CC(=O)NCCCN(C)C)O[C@H]1CO2	-1.24
COc1ccccc1CNC(=O)C[C@H]1CC[C@@H]2[C@H](COC[C@@H](O)CN2Cc2ccc3c(c2)OCO3)O1	-0.149
O=C(NC1CCCCC1)N1CC(=O)N2[C@H](C1)[C@@H](c1ccc(/C=C/c3ccccc3)cc1)[C@@H]2CO	-1.71
O=C(Cc1ccncc1)N1C[C@@H]2N[C@H](C1)C2c1ccc(/C=C/c2ccccc2)cc1 (some centres not stated)	-4.58*!
CN(C)C(=O)c1cccc(-c2ccc([C@@H]3[C@H]4CN(C(=O)C5CCCCC5)CC(=O)N4[C@H]3CO)cc2)c1	4.18
COCc1cn(CC[C@@H]2CC[C@@H](NC(=O)Nc3c(C)noc3C)[C@H](CO)O2)nn1	-0.0206
C/C=C/c1ccccc1[C@H]1[C@@H](C#N)N(C(=O)NC2CCCCC2)[C@H]1CO	0.891
Cc1cc(C(=O)Nc2ccc3c(c2)C(=O)N(C)[C@H]2CC[C@@H](CC(=O)NCc4ccc(-c5ccccc5)cc4)O[C@@H]2CO3)no1	-1.57
COc1cccc(-c2ccc([C@H]3[C@@H](CO)N4CCCCN(S(=O)(=O)c5cn(C)cn5)C[C@H]34)cc2)c1	-3.95*
COc1cccc(C#Cc2ccc([C@H]3[C@H](CO)N4C(=O)CN(C(=O)C5CC5)C[C@@H]34)cc2)c1	-4.6*
SMILES	IDE exosite inh
COc1ccccc1-c1ccc([C@@H]2[C@H](C#N)N(C(=O)CN(C)C)[C@H]2CO)cc1	-5.05*
C/C=C/c1ccc([C@H]2[C@@H](CO)N3CCCCN(C)C[C@H]23)cc1	0.653
Cc1ccccc1-c1ccc([C@@H]2[C@@H](CO)N3CCCCN(C(=O)CN4CCOCC4)C[C@@H]23)cc1	-8*
CC(=O)N1[C@H](CO)[C@H](c2ccc(C3=CCCC3)cc2)[C@@H]1CNC(=O)CC1CC1	4.45
COc1cccc(-c2ccc([C@H]3[C@H]4CN(C(=O)C5CCC5)CC(=O)N4[C@H]3CO)cc2)c1	-5.75*
N#Cc1ccc(-c2ccc(C3[C@@H]4CN(C(=O)c5ccncc5)C[C@H]3N4)cc2)cc1 (some centres not stated)	-0.564
O=C(Nc1ccccc1)N1CC(=O)N2[C@H](CO)[C@@H](c3ccc(C#CC4CC4)cc3)[C@@H]2C1	1.39
COc1ccccc1NC(=O)N1CCCCN2[C@H](C1)[C@H](c1ccc(-c3cccc(C)c3)cc1)[C@@H]2CO	2.24
O=C(Cc1ccccc1)N1CC(=O)N2[C@H](C1)[C@@H](c1ccc(C#CCc3ccccc3)cc1)[C@@H]2CO	-1.64
O=C(c1ccc2c(c1)OCO2)N1CCCCN2[C@H](CO)[C@@H](c3ccc(-c4ccccc4)cc3)[C@@H]2C1	0.426
CCCNC(=O)N1CC(=O)N2[C@H](C1)[C@H](c1ccc(-c3ccc(C)cc3)cc1)[C@@H]2CO	-3.59*
Cc1ccccc1-c1ccc([C@H]2[C@@H](CO)N3CCCCN(S(=O)(=O)c4ccc(F)cc4)C[C@H]23)cc1	-0.864
N#C[C@@H]1[C@@H](c2ccc(C#Cc3ccccc3F)cc2)[C@H](CO)N1C(=O)C1CCCCC1	1.43
OC[C@@H]1[C@H](c2ccc(/C=C/c3ccccc3)cc2)[C@@H]2CN(Cc3ccncc3)CCCCN12	-8.51*
C[C@H]1CN([C@@H](C)CO)C(=O)CCCn2nncc2CO[C@H]1CN(C)Cc1ccc2c(c1)OCCN2C	0.257
O=C(CN1CCOCC1)N1CCCCN2[C@H](CO)[C@@H](c3ccc(-c4ccccc4F)cc3)[C@@H]2C1	-3.64*
CC(C)(O)C#Cc1cccc(-c2nc(C(=O)O)cc3c2[C@H](CCO)N(S(=O)C(C)(C)C)C3)c1 (some centres not stated)	-0.107
O=C(CN1CCOCC1)N1CCCCN2[C@H](C1)[C@@H](c1ccc(C#Cc3ccccc3F)cc1)[C@@H]2CO	-5*
N#C[C@H]1[C@@H](c2ccc(/C=C/c3ccccc3)cc2)[C@@H](CO)N1C(=O)Cc1ccccn1	-3.72*
C[C@@H]1CN([C@@H](C)CO)C(=O)c2ccccc2-c2ccccc2CO[C@@H]1CN(C)Cc1cccnc1	-0.684
CN(C[C@@H]1N[C@H](CO)[C@@H]1c1ccc(-c2cccc(F)c2)cc1)C(=O)C1CCC1	1.65
CCC(=O)N1CCCCN2[C@H](CO)[C@H](c3ccc(-c4ccc(F)cc4)cc3)[C@@H]2C1	1.69
O=C(C1CCCC1)N1CC(=O)N2[C@H](C1)[C@H](c1ccc(-c3ccccc3F)cc1)[C@@H]2CO	-2.93
C[C@@H]1CN([C@H](C)CO)C(=O)c2cc(NC(=O)Cc3ccccc3)ccc2O[C@@H](C)CCCCO[C@H]1CN(C)Cc1ccncc1	0.0353
CN(C)C(=O)c1cccc(-c2ccc([C@H]3[C@H](CO)N4CCCCN(CC5CCOCC5)C[C@@H]34)cc2)c1	1.77
O=C1CNC[C@@H]2[C@@H](c3ccc(C4=CCCCC4)cc3)[C@H](CO)N12	0.487
COc1ccc(-c2ccc([C@H]3[C@H](C#N)N(C(=O)NC4CCCCC4)[C@H]3CO)cc2)cc1	4.47
CCC(=O)N1[C@H](CN(CC)C(C)=O)[C@@H](c2ccc(-c3cccnc3)cc2)[C@@H]1CO	0.871
COc1cccc(-c2ccccc2[C@H]2[C@@H](C#N)N(C(=O)Cc3ccccc3)[C@@H]2CO)c1	-1.59

Screening data as filed in PubChem BioAssay.
